Results from PubChem BioAssay AID504465 (National Center for Advancing Translational Sciences (NCATS), 2011).
In all, about 2,100 compounds went through this assay and about 210 (10%) were called active. Roughly 53% stayed inconclusive and do not appear here. Calls come from the whole dose curve; as a rule, active = well fitted inhibition curve with a large enough effect; inconclusive = small, poorly fitted or top-dose-only effect, or effect the other way; inactive = no such curve, though single readings can be large or run the other way. The list shows a part of the results.

Assay: IN Cell qHTS Assay for Inhibitors of the mTORC1 Signaling Pathway in MEF (Tsc2-/-, p53-/-) Cells: Sytravon; note: nearly all actives have a fitted effect of over 60% in size
Conditions: phospho-rpS6 immunofluorescence, 24 h; series mostly up to 38.3 µM; activity, negative = inhibition: at the top concentration
Summary of the method: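 Immunofluorescence of rpS6 phosphorylation (Ser235/236) in mouse embryonic fibroblasts lacking Tsc2 and p53, after 24 h compound exposure; Hoechst-normalized signal imaged, each well scored as % active cells relative to rapamycin (7.5 nM) and DMSO controls.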
Potency is the fitted concentration of half-maximal effect.

activity, negative = inhibition, inactive:
CCN1CCOC(=O)C1CC(=O)Nc1ccc(Br)cc1 (configuration not stated) 14.1%, O=C(Nc1cc(Cl)ccc1Cl)c1cc(S(=O)(=O)NCCc2ccccc2)ccc1F 6.25%, CC(C)(C)c1ccc(C(=O)N2CCCCC2CCN2CCCCC2)cc1 (configuration not stated) -14.5%, COc1ccc(Cn2ccc3nc(C)c(C(=O)N4CCN(c5ccc(OC)cc5)CC4)cc3c2=O)cc1 -1.62%, COc1cc(NC(=O)Cn2ccc3ccccc3c2=O)cc(OC)c1OC -20.1%, Cc1ccc(NC(=O)CCNS(=O)(=O)c2cccc3nonc23)cc1Cl 5.36%, CCSc1ncc(Cl)c(C(=O)Nc2ccc(S(=O)(=O)N3CCCCC3CC)cc2)n1 (configuration not stated) -7.02%, COc1ccc(C(=O)N2CCc3cc(OC)c(OC)cc3C2COc2ccc3c(C)cc(=O)oc3c2)c(OC)c1 (configuration not stated) -9.89%, Cc1ccc(Cl)cc1NC(=O)CCn1cnc2ccccc2c1=O -0.138%, Cc1ccccc1CN1C(=O)C(O)(CC(=O)c2ccccc2)c2cc(Cl)ccc21 (configuration not stated) -20.8%, CCOc1cc(CNc2ccc(O)cc2)cc(Cl)c1OCc1ccccc1 -100%, CCCN1Cc2cccc(C(=O)Nc3ccc(OC)cc3OC)c2C1=O 13.5%, CCCN(C(=O)Cn1ncc2c([nH]c3ccc(C)cc32)c1=O)c1ccccc1C 1.08%, CCCCN1C(=O)C(O)(c2c(C)[nH]c3ccccc23)c2cc(Br)ccc21 (configuration not stated) -16.3%, CCCN1CCN(c2ncnc3sc(C(=O)Nc4ccc(OC(F)(F)F)cc4)c(C)c23)CC1 -14.8%, COc1ccc(NC(=O)C2CCC(CNS(=O)(=O)c3ccc(Br)s3)CC2)cc1OC (configuration not stated) -78.3%, Cc1ccccc1Cn1nnc2c(=O)[nH]c(C3CCN(C(=O)c4ccccc4Cl)CC3)nc21 -11.3%, Cc1ccccc1NC(=O)Cn1c(=O)n(-c2ccc(CC(=O)NCC3CCCO3)cc2)c(=O)c2ccccc21 (configuration not stated) 7.61%, O=C(Nc1ccc(Cl)c(C(F)(F)F)c1)c1ccc2c(c1)CCN2S(=O)(=O)c1ccccc1 -10.2%, Cc1ccc(-c2nc3ncccc3o2)cc1NC(=O)COc1ccc(C(C)C)cc1 -20.9%, COc1ccc(C2(Nc3cccc(C(=O)O)c3C)C(=O)c3ccccc3C2=O)cc1 -0.529%, COc1cccc(-n2c(SCc3cccc(C)c3)nc3c([nH]c4ccccc43)c2=O)c1 -10.7%, CCN1CCOC(=O)C1CC(=O)Nc1ccc(C)c(Cl)c1 (configuration not stated) -10.3%, O=C(Nc1nnc(-c2cc(Cl)ccc2Cl)o1)c1ccc2c(c1)OCCO2 15.6%, CC(C)CC(=O)Nc1cc(-c2ccccc2F)nn1-c1ccccc1 18%, CC1=Nc2cc(C(=O)NC(C)C)ccc2Sc2ccc(C)cc21 -21.1%, COc1cccc(OCc2nc3ccccc3n2CCOc2ccc(C)cc2)c1 -0.601%, COc1ccc(N2CCN(CC(O)COc3ccc(C)c(C)c3)CC2)cc1 (configuration not stated) 0%, COc1ccc(C)cc1NC(=O)C(NS(=O)(=O)c1cccs1)c1ccccc1 (configuration not stated) -19.2%, CC(C)c1ccc(S(=O)(=O)Nc2ccc3oc4c(c3c2)C(=O)CC(C)(C)C4)cc1 -100%, Cc1ccccc1NC(=O)CCn1cnc2onc(-c3ccc(F)cc3)c2c1=O -0.638%, Cc1cc(C)cc(NC(=O)C2CCCN2S(=O)(=O)c2ccc3nc(-c4ccccc4)[nH]c3c2)c1 (configuration not stated) -4.65%, c1ccc(N2CCN(c3ncnc4c3nc3n4CCCCC3)CC2)cc1 -7.73%, COc1ccc(NC(=O)c2c(NCc3ccc(C)o3)sc3c2CCC(C)C3)c(OC)c1 (configuration not stated) 0%, COc1ccc(Cl)cc1NC(=O)c1c(NCc2ccc(C)o2)sc2c1CCC(C)C2 (configuration not stated) 0%, CC(C)c1ccc(NC(=O)c2cc(S(=O)(=O)NCCC3=CCCCC3)ccc2F)cc1 6.25%, O=C(Nc1ccc(Cl)cc1)c1cc(S(=O)(=O)N2CCCc3ccccc32)ccc1F 6.25%, Cc1ccc(NC(=O)c2c(C)oc3ccc(O)c(CN(C)Cc4ccccc4)c23)c(C)c1 -15.8%, CC(C)CN(CC(C)C)S(=O)(=O)c1ccc(C(=O)Nc2sc3c(c2C(N)=O)CC(C)(C)NC3(C)C)cc1 6.25%, CCC(C)NC(=O)CSc1nc2cc3c(cc2c(=O)n1CCCC(=O)NCCc1ccc(OC)c(OC)c1)OCO3 (configuration not stated) -1.63%, CCOc1ccccc1NC(=O)Cn1ccn(Cc2ccc(C)cc2)c(=O)c1=O -8.7%, O=C(NCCc1ccccc1)c1ccc(Cn2c(SCc3ccccc3)nc3cccnc32)cc1 -23.6%, O=C(Nc1ccc(Br)cc1)c1ccc(F)c(S(=O)(=O)N2CCc3ccccc32)c1 6.25%, COc1ccc(-c2cc(C(=O)Nc3ccc4c(c3)OCO4)no2)cc1 -7.44%, Cc1cccc(NC(=O)Cn2nc(-c3ccc(Cl)cc3)c3ccccc3c2=O)c1 -100%, COc1cccc(Nc2sc(C(=O)c3ccc(F)cc3)c(N)c2C(=O)NCc2ccc(C)cc2)c1 0%, CN(C)C(=O)c1c(NC(=O)c2ccccc2F)sc2c1CCCC2 3.93%, CCN(CC)c1nc2ccccc2nc1C(=O)Nc1ccc(C(C)=O)cc1 -4.22%, CC(=O)c1c(C)oc2ccc(N(C(=O)c3ccncc3)S(=O)(=O)c3ccc(F)cc3C)cc12 -30.3%, CCc1ccc(C(=O)CC2(O)C(=O)N(Cc3ccc(C)cc3)c3ccccc32)cc1 (configuration not stated) -88.7%, Cc1ccc2nc3c(cc(C(=O)NC4CCCCC4)c(=N)n3C(C)C)c(=O)n2c1 -26.3%, Cc1ccc(C)c(NC(=O)CSc2cn(CC(=O)N3CCCC3)c3ccccc23)c1 -2.42%, O=C(CSCc1ccc(F)cc1)N1CCc2c([nH]c3ccccc23)C1c1ccc(Cl)cc1 (configuration not stated) -19.1%, COC(=O)c1ccc([C@H]2Nc3ccc(S(=O)(=O)Nc4ccc(F)cc4)cc3[C@H]3C=CC[C@H]32)cc1 -20.2%, Cc1ccc(S(=O)(=O)c2nnn3c2nc(NCc2cccs2)c2sccc23)cc1 -14.6%, CCOc1ccc(OCC)c(NC(=O)C(NS(=O)(=O)c2cccs2)c2ccccc2)c1 (configuration not stated) 1.85%, CCOc1cc(CNC(=O)c2ccc(C)c(NC(=O)c3nsc4ccccc34)c2)ccc1OC -1.04%, CCS(=O)(=O)c1ncc(Cl)c(C(=O)Nc2c(C(=O)Nc3cccc(C)c3)oc3ccccc23)n1 -11.7%, CCc1ccccc1NC(=O)CSc1nnc(COc2ccccc2Cl)o1 2.63%, COc1ccc(N2CCN(C(CNC(=O)C(=O)NCc3ccc(F)cc3)c3cccnc3)CC2)cc1 (configuration not stated) -3.11%, Clc1ccc(-n2ncc3c(NC4CCCC4)ncnc32)cc1 6.25%, CCN(CC)CCCNC(=O)c1nn(C)c2c1CSc1ccccc1-2 3.66%, CSc1ccc(CCNC(=O)CCn2c(=O)c3cccn3c3ccc(F)cc32)cc1 -19.8%, CCN(C(=O)c1cc2c(=O)oc3ccc(C)cc3c2s1)c1ccccc1F 2.45%, CCN(CC)CCCNc1ncnc2c1cnn2-c1ccc(C)c(C)c1 6.25%, N#Cc1ccc(-c2cccs2)nc1SCC(=O)Nc1cccc(C(F)(F)F)c1 -23.9%, O=C(NCc1ccccc1Cl)c1nnc(Cc2cccc(F)c2)o1 -10.8%, CCOc1ccccc1NC(=O)c1c(NCc2cccs2)sc2c1CCC(C)C2 (configuration not stated) 0%, O=C(Nc1ccc(F)cc1F)N1CCN(c2ccc(Cl)c(Cl)c2)CC1 -14.8%, O=S(=O)(c1ccccc1)c1nc(-c2cccs2)oc1SCc1ccccc1F -2.37%, CCc1ccc(-n2nc(C)c3c(C(=O)Nc4cc(OC)cc(OC)c4)cc(C)nc32)cc1 -0.926%

Potency, active:
CCOc1ccccc1NC(=O)Cn1c(=O)n(CCC(=O)NCc2ccc3c(c2)OCO3)c(=O)c2ccccc21 4.65 µM, CCc1nnc(NC(=O)c2nc(S(=O)(=O)Cc3cccc(C)c3)ncc2Cl)s1 9.27 µM, CCOC(=O)CSc1nc(-c2ccccc2)cc(C(F)(F)F)c1C#N 9.27 µM, CCOC(=O)c1c(NC(=O)c2nc(S(C)(=O)=O)ncc2Cl)sc(C(C)=O)c1C 5.85 µM, CCS(=O)(=O)c1ncc(Cl)c(C(=O)NCc2ccccc2)n1 3.29 µM, CC(C)S(=O)(=O)c1oc(-c2ccc(F)cc2)nc1S(=O)(=O)c1ccc(F)cc1 0.826 µM, COc1ccc(N(Cc2ccccc2)C(=O)c2nc(S(C)(=O)=O)ncc2Cl)cc1 2.33 µM, CCC1CCc2nc3sc(C(=O)Nc4ccc(F)c(F)c4)c(N)c3cc2C1 (configuration not stated) 5.85 µM, CC(C)S(=O)(=O)c1oc(-c2cccs2)nc1S(=O)(=O)c1ccc(F)cc1 0.927 µM, O=C(Nc1ccccc1F)c1nc(S(=O)(=O)Cc2ccccc2F)ncc1Cl 2.33 µM, CCS(=O)(=O)c1ncc(Cl)c(C(=O)N2CCN(c3cccc(Cl)c3)CC2)n1 2.61 µM, Cc1cccc(OCc2ccc(-c3nc(C#N)c(NCCN(C)C)o3)o2)c1 5.85 µM, CN(c1ccccc1)S(=O)(=O)c1ccc(NC(=O)c2nc(S(C)(=O)=O)ncc2Cl)cc1 0.736 µM, CCCN(CCC)CCCNC(=O)c1cc2c(-c3ccc(OC)c(OC)c3)nn(C)c2s1 16.5 µM, CCC(C)S(=O)(=O)c1oc(-c2cccs2)nc1S(=O)(=O)c1ccccc1 (configuration not stated) 1.47 µM, CCCN(CCC)CC(O)Cn1cc(/C=C/C(=O)c2ccc(OCC)cc2)c2ccccc21 (configuration not stated) 14.7 µM, CCOc1ccc(Nc2nc(Nc3ccc(OCC)cc3)nc(N3CCOCC3)n2)cc1 0.826 µM, CCCCN(CCCNC(=O)c1cc(Nc2ccc(OC)c(OC)c2)nc2ccccc12)Cc1ccccc1 2.33 µM, CCS(=O)(=O)c1ncc(Cl)c(C(=O)Nc2ccccc2)n1 2.61 µM, CCOC(=O)Cn1c(=O)c2c(nc(N3CCOCC3)n2Cc2ccccc2)n(C)c1=O 8.26 µM, Cc1ccc(CNC(=O)Cn2cc(S(=O)(=O)Cc3ccccc3F)c3ccccc32)cc1 18.5 µM
